Assay [1] can be described thus: Primary qHTS for inhibitors of nuclear receptor binding SET domain protein 2 (NSD2) in an RCH-ACV wild type WT cells (2C) (AID 1645877). Note: nearly all actives have a fitted effect of over 70% in size. Note: potency is the fitted concentration of half-maximal effect.
Assay [2] deals with Glutathione peroxidase 1 (Homo sapiens) (UniProt P07203). Nature of the assay: Primary qHTS Assay for Inhibitors of Recombinant Selenoprotein Glutathione Peroxidase 1 (GPX1) (AID 1845191). Note: nearly all actives have a fitted effect of over 65% in size. In a few lines:
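GPX1 10 nM, GR 100 nM, GSH 1 mM, NADPH 0.5 mM, CHP 0.5 mM (final). 30-min cpd preincubation, RT. Ex340/Em450 read t=0, t=15 min.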
In general terms: qHTS replaces the single test concentration by a dilution series.

In assay [3] the target is Phospholipid hydroperoxide glutathione peroxidase GPX4 (Homo sapiens) (UniProt P36969). Nature of the assay: Primary qHTS Assay for Inhibitors of Recombinant Selenoprotein Glutathione Peroxidase 4 (GPX4) (AID 1845192). Note: nearly all actives have a fitted effect of over 65% in size. In a few lines:
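qHTS, GR-coupled: GPX4 200 nM + cpd 30 min RT → GSH 1 mM, NADPH 0.5 mM, GR 100 nM → CHP 0.5 mM start; fluor 340/450 at t0 and t15 min; no-enzyme wells as control.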

Assay [4] has as its target Luciferin 4-monooxygenase (Photinus pyralis) (UniProt P08659). The assay is described as follows: Primary firefly luciferase (FLuc) qHTS assay for identification of artifact compounds. (AID 1845220). Note: nearly all actives have a fitted effect of over 60% in size. Note: potency is the fitted concentration of half-maximal effect. In a few lines:
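In this counter-screen for luciferase artifacts, test compounds met substrate (10 uM each luciferin and ATP) before 10 nM enzyme started the reaction. Light output was measured 5 min later.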

Assay [5] has as its system Nanoluciferase (engineered Oplophorus gracilirostris luciferase). The assay is described as follows: Primary Nanoluciferase (NLuc) qHTS assay for identification of artifact compounds. (AID 1845222).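 Note: NLuc secreted into diluted conditioned medium of S16 cells; series mostly up to about 54 µM.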 Put shortly:
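Using secreted nanoluciferase in S16 culture medium (0.22 um filtered, 1:55 dilution), compounds were preincubated 15 min at RT. Signal was generated with Nano-Glo reagent (1:100) over 5 min.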

A short description of assay [6]: Primary redox qHTS assay for identification of artifact compounds. (AID 1845223). Put shortly: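 Redox-cycling detection via DTT (250 uM final) oxidation coupled to Amplex Red (25 uM)/HRP (250 mU/mL) in HBSS. 15 min preincubation plus 30 min after DTT, room temperature. Ex/Em 525/598 nm; 4-parameter Hill fit against DMSO and 10 uM DA3003.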

Values without a mark were called inactive. Inconclusive results are not listed. The source made the active and inactive calls. Calls come from the whole dose curve; as a rule, active = well fitted curve in the direction sought with a large enough effect; inconclusive = small, poorly fitted or top-dose-only effect, or another doubt; inactive = no such curve, though single readings can be large; an effect the other way counts as inactive or inconclusive.

Sequence of Glutathione peroxidase 1 (Homo sapiens) (P07203 whole entry, looked up): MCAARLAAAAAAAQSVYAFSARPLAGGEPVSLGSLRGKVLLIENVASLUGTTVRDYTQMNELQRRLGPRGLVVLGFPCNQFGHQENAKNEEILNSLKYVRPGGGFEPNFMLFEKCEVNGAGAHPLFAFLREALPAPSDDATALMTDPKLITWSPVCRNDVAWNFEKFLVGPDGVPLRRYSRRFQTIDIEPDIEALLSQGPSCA
Sequence of Phospholipid hydroperoxide glutathione peroxidase GPX4 (Homo sapiens) (P36969 whole entry, looked up): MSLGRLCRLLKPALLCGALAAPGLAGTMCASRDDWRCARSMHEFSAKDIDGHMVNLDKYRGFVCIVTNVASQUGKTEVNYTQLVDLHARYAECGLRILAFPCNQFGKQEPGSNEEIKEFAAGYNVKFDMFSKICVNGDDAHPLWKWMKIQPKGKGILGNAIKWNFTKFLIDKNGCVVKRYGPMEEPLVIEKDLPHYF

`CC(=O)c1cc2c(cc1O)OC(C)(C)C=C2`: the Potency result in assay [1], in assay [2], in assay [3], in assay [4], in assay [5] and in assay [6] was “inactive” throughout.
On to `CC(Cc1cc2c(c(C(N)=O)c1)N(CCCO)CC2)NCCOc1ccccc1OCC(F)(F)F` (stereo unspecified), for which the Potency result in assay [1], in assay [2], in assay [3], in assay [4], in assay [5] and in assay [6] was “inactive” throughout.
For the molecule `C/C=C(\C)C(=O)O[C@H]1[C@@H](O[C@]2(COC(=O)CC(C)C)O[C@H](COC(=O)C(C)CC)[C@@H](OC(C)=O)[C@@H]2O)O[C@H](COC(C)=O)[C@@H](O)[C@@H]1O` (stereo partly specified), the Potency result in assay [1], in assay [2], in assay [3], in assay [4], in assay [5] and in assay [6] was “inactive” in each case.
With `O=S(=O)(c1ccc(S(=O)(=O)n2cnc3ccccc32)cc1)N1CCCCCC1`, the Potency result in assay [1], in assay [2], in assay [3], in assay [4], in assay [5] and in assay [6] was “inactive” each time.
As to `COc1ccc(C(O)C(C)OC2OC(CO)C(O)C(O)C2O)cc1` (stereo unspecified), the Potency entry in assay [1], in assay [2], in assay [3], in assay [4], in assay [5] and in assay [6] was “inactive” throughout.
For the molecule `CC1(C)CCCC2(C)C1CC=C1C(=O)OC(O)C12O` (stereo unspecified), the Potency result in assay [1], in assay [2], in assay [3], in assay [4], in assay [5] and in assay [6] was “inactive” in each case.
For `CC1CC(=O)C2=C(CCC3(O)C(O)c4c(O)cccc4C(=O)C23O)C1` (stereo unspecified), the Potency entry in assay [1], in assay [2], in assay [3], in assay [4], in assay [5] and in assay [6] was “inactive” each time.
In the case of `CC(=O)OC1CC2C3(C)CCC(OC(=O)CC(=O)O)C(C)(C)C3CCC2(C)C2(C)CCC(C3(C)CCC(=O)O3)C12` (stereo unspecified), the Potency entry in assay [1], in assay [2], in assay [3], in assay [4], in assay [5] and in assay [6] was “inactive” each time.
In the case of `COC(=O)C1=CO[C@@H](O[C@@H]2O[C@H](CO)[C@@H](O)[C@H](O)[C@H]2O)C2C1C(=O)C[C@H]2C` (stereo partly specified), the Potency result in assay [1], in assay [2], in assay [3], in assay [4], in assay [5] and in assay [6] was “inactive” in each case.
In the case of `CC(=O)CCC1=C(C)C(O[C@@H]2O[C@H](CO)[C@@H](O)[C@H](O)[C@H]2O)C(O)CC1(C)C` (stereo partly specified), the Potency entry in assay [1], in assay [2], in assay [3], in assay [4], in assay [5] and in assay [6] was “inactive” throughout.
`c1cc(Nc2cc(C3CC3)[nH]n2)nc(Nc2ccc3nc[nH]c3c2)n1`: the Potency in assay [1] is 0.468 µM (active). Further, the Potency entry in assay [2], in assay [3], in assay [4], in assay [5] and in assay [6] was “inactive” in each case.
Consider `O=C1NC(Cc2ccccc2)C(=O)N2CCCC12` (stereo unspecified), for which the Potency entry in assay [1], in assay [2], in assay [3], in assay [4], in assay [5] and in assay [6] was “inactive” in each case.
As to `C=CC(C)(C)c1[nH]c2cc3c(cc2c1CC1NC(=O)C2CCCN2C1=O)C=CC(C)(C)O3` (stereo unspecified), the Potency entry in assay [1], in assay [2], in assay [3], in assay [4], in assay [5] and in assay [6] was “inactive” in each case.
With `Cc1c2cc(c(C(=O)O)c1C)OC1OC(C(O)C(O)C1O)C(O)C(O)C1OC(O2)C(O)C(O)C1O` (stereo unspecified), the Potency entry in assay [1], in assay [2], in assay [3], in assay [4], in assay [5] and in assay [6] was “inactive” throughout.
`CC(C)O[C@@H]1O[C@H](CO)[C@@H](O)[C@H](O)[C@H]1O`: the Potency entry in assay [1], in assay [2], in assay [3], in assay [4], in assay [5] and in assay [6] was “inactive” throughout.
As for `O=S(=O)(NCC1CC1)c1ccc(Nc2nccc(N3CCCc4cc(O)ccc43)n2)cc1`, in assay [1], the Potency is 1.15 µM (active). Moreover, the Potency result in assay [2], in assay [3], in assay [4], in assay [5] and in assay [6] was “inactive” throughout.
Regarding `O=C(O[C@H]1[C@@H]2C=CO[C@@H](O[C@@H]3O[C@H](CO)[C@@H](O)[C@H](O)[C@H]3O)[C@@H]2[C@@]2(CO)O[C@@H]12)c1ccccc1`, the Potency entry in assay [1], in assay [2], in assay [3], in assay [4], in assay [5] and in assay [6] was “inactive” in each case.
Turning to `OC[C@H]1O[C@@H](OCCc2ccc(O)cc2)[C@H](O[C@@H]2OC[C@](O)(CO)[C@H]2O)[C@@H](O)[C@@H]1O`, the Potency result in assay [1], in assay [2], in assay [3], in assay [4], in assay [5] and in assay [6] was “inactive” in each case.
On to `OC[C@H]1O[C@@H](O[C@H]2[C@H](OCc3ccccc3)O[C@H](CO[C@@H]3OC[C@@H](O)[C@H](O)[C@H]3O)[C@@H](O)[C@@H]2O)[C@H](O)[C@@H](O)[C@@H]1O`, for which the Potency result in assay [1], in assay [2], in assay [3], in assay [4], in assay [5] and in assay [6] was “inactive” throughout.
Take `O=C(OCC1=CC(O)C2C=CO[C@@H](O[C@@H]3O[C@H](CO)[C@@H](O)[C@H](O)[C@H]3O)C12)c1ccccc1` (stereo partly specified): the Potency result in assay [1], in assay [2], in assay [3], in assay [4], in assay [5] and in assay [6] was “inactive” throughout.
Take `CN1c2ccccc2C(=O)N2CCC3c4ccccc4NC3C21` (stereo unspecified): the Potency in assay [1] was 2.01 µM (active); in assay [4], 10.5 µM (active). Moreover, the Potency result in assay [2], in assay [3], in assay [5] and in assay [6] was “inactive” in each case.

The values are drawn from PubChem BioAssay (NCATS).
